Lassa entry inh: qHTS for Inhibitors of binding or entry into cells for Lassa Virus; Lassa virus pseudotype entry inhibition, cell reporter; Potency, µM (top dose mostly 37.9 µM), without a hit: at the top dose activity change, negative = inhibition, most hits filed as inhibitors; 300,000 tested, 1.2% active; AID 540256, 2011; calls by dose curve; tested in HEK293 cells; also: nearly all actives have a fitted effect of over 50% in size
Marburg entry inh: qHTS for inhibitors of binding or entry into cells for Marburg Virus. Potency, µM (doses to about 37.8 µM), without a hit: top-dose activity change, negative = inhibition, actives largely listed as inhibitors. 300,000 tested, 1.8% active. Marburg virus pseudotyped entry inhibition, cell reporter; calls by dose curve; tested in HEK293 cells
AmpC no deterg: qHTS Inhibitors of AmpC Beta-Lactamase (assay without detergent); P00811; AmpC nitrocefin hydrolysis, absorbance 480 nm, 0.0001% Triton; Potency, µM (top dose mostly 57.1 µM), inactives show at the top dose activity change, negative = inhibition, actives largely listed as inhibitors; 330,000 tested, 0.52% active; AID 485341, 2010;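 also: plate controls were no compound for no effect and no enzyme for full effect; nearly all actives have a fitted effect of over 20% in size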
Target sequence (P00811 whole entry, looked up): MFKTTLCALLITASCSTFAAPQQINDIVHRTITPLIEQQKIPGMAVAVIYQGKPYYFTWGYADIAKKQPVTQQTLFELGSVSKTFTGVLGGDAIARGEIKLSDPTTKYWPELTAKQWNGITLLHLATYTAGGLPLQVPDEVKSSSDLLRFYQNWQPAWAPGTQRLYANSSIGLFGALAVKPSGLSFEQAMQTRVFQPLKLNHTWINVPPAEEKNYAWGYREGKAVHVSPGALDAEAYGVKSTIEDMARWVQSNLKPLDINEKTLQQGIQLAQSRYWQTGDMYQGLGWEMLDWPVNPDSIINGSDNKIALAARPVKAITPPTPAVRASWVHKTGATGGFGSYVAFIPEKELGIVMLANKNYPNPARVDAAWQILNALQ
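20 mM phosphate pH 7.0 + 0.01% (detergent screen) or 0.0001% Triton X-100; 5.3 nM AmpC reagent; cpd preinc 15 min RT; nitrocefin (800 uM stock) to start; A480 q20 s × 4 min; Activity was normalised to no-enzyme and no-compound control wells.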
AmpC inh detg: qHTS Inhibitors of AmpC Beta-Lactamase (assay with detergent); Potency, µM (top dose mostly 114 µM), for the others: top-dose activity change, negative = inhibition, most hits filed as inhibitors; 370,000 tested, 0.041% active; AmpC hydrolysis of nitrocefin, absorbance 480 nm, 0.01% Triton; P00811;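 also: 0% = no-compound wells and -100% = no-enzyme wells; nearly all actives have a fitted effect of over 25% in size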
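AmpC (5.3 nM in the dispensed reagent) in 20 mM phosphate pH 7.0 with 0.01% (detergent screen) or 0.0001% Triton X-100 was preincubated with compounds for 15 min at room temperature. Nitrocefin was then added from an 800 uM solution, and hydrolysis was followed at 480 nm.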
AMA1 RON2 block: qHTS for Inhibitors of AMA1-RON; Towards Development of Antimalarial Drug Lead: Primary Screen. Plasmodium falciparum AMA1 (3D7) - RON2 peptide interaction. AlphaScreen AMA1-biotinylated RON2 peptide binding. Potency, µM (doses to about 58.2 µM), without a hit: top-dose activity change, negative = inhibition, most hits filed as inhibitors. 360,000 tested, 0.2% active;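 also: 0% = vehicle wells and -100% = peptide control; nearly all actives have a fitted effect of over 45% in size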
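AMA1 (3D7) with his tag at 25 nM final met compounds first, then biotinylated RON2 peptide at 25 nM; detection used donor plus acceptor beads, 10 µg/mL apiece, read by AlphaScreen after 30 min at room temperature.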
Starred values were filed as active, the others as inactive; ? = inconclusive; nt = not tested or not shown; ! = not confirmed by another sample; [ ] = another dose, or the depositor's remark. Compounds with a hit are over-represented: about 2.3% of the library has one in this group of screens. Unless noted, calls follow the shape of the dose curve; as a rule, active = well fitted curve in the direction sought with a large enough effect; inconclusive = small, poorly fitted or top-dose-only effect, or another doubt; inactive = no such curve, though single readings can be large; an effect the other way counts as inactive or inconclusive. Unless noted, % is scaled to controls: 0 for no effect and ±100 for the full control effect; potency is read from the fitted curve at half-maximal effect.

SMILES	Lassa entry inh	Marburg entry inh	AmpC no deterg	AmpC inh detg	AMA1 RON2 block
COc1ccc(/C(C)=N/NC(=O)c2ccc(NS(=O)(=O)c3cccs3)cc2)cc1	nt	nt	10µM*	-10%	20%
CC1CCN(C(C)C(=O)Nc2ccccc2-c2ccccc2)CC1 (stereo not given)	-4%	12µM*	-12%	?	?
COc1ccc(C(=O)CC(=O)c2ccccc2O)cc1	?	?	121%	?	78%
Cc1cccc(NC(=O)COc2ccc3c(c2)CCC3)n1	12%[46.1 µM]	-29%	-14%	-14%	-4%
CCCn1c(/C=N/Nc2nc3ccccc3[nH]2)nc2ccccc21	13µM*	?	-43%	-19%	31%
O=C1c2[nH]nc(-c3ccccc3O)c2C(c2cccc(O)c2)N1Cc1ccco1 (stereo not given)	0.5µM*	0%	-14%	?	-12%
CC1(C)Nc2ccc(O)cc2-c2c1ssc2=S	?	16%	-30%	-11%	?
C/C(=N/NC(=O)c1cccs1)c1ccc(NC(=O)COc2ccc(Cl)cc2Cl)cc1	13µM*	?	-27%	?	4%
COCCNC(=S)N/N=C/c1ccc(N2CCOCC2)cc1	?	23µM*	6%	?	27%
COc1cc(OC)c(NS(=O)(=O)c2c(C(=O)N3CCC(C)CC3)c(C)n(C)c2C)cc1Cl	-1%[46.1 µM]	nt	nt	-7%	nt
Cc1ccc(C(=O)[C@H]2[C@H](c3cccs3)NC(=O)N[C@]2(O)C(F)(F)F)cc1	nt	-26%	nt	nt	nt
CCCCCCCCCC[Si](C)(C)CCC(=O)NC(Cc1ccc(C)cc1)c1ccccc1 (stereo not given)	-28%	7.9µM*!	nt	nt	nt
O=c1[nH]c(SCc2nc3c(cnn3-c3ccccc3)c(=O)[nH]2)nc2ccccc12	0.71µM*	1µM*	-33%	-3%	0%
O=C(Nc1cccc(C(=O)OCc2cc(=O)n3c4c(sc3n2)CCCC4)c1)c1cccc(F)c1	?	nt	nt	11%	nt
CCCCC(=O)OCc1nc(N)nc(Nc2ccccc2C)n1	?	-25%	-10%	?	48%
C[C@]1(C(=O)CSc2nc3ccccc3[nH]2)CCC(=O)O1	nt	-1%	nt	nt	nt
Cc1oc(-c2nc3ccccc3n2C)cc1C(=O)c1ccccc1	2.8µM*	11µM*	-12%	-2%	9%
COc1cccc(NC(=O)C/C(C)=N/NC(=O)c2ccccc2Cl)c1	nt	nt	-11%	-6%	95%
COc1ccc(-c2nn(C)c(=O)c3ccccc23)cc1NC(=O)COc1ccc(C)cc1	5.8µM*	?	-28%	?	0%
N#CC1=C(N)Oc2cc(N)ccc2C1c1ccc(Cl)cc1 (stereo not given)	?	?	11µM*	-2%	-6%
CCOc1ccc(OCC)c(NC(=O)c2csc3c2CCCC3)c1	nt	-7%[46.1 µM]	nt	25%	nt
CCN1CCN(S(=O)(=O)c2ccc(Cl)c(C(=O)N(C)CCOc3ccc(Cl)cc3)c2)CC1	?	?	?	0%	-27%
CCOC(=O)c1ccc2ncc(C(=O)OCC)c(Nc3ccc(N4CCOCC4)cc3)c2c1	?	7.9µM*	182%	-6%	?
CCOC(=O)c1cc(-c2ccc(OC)cc2)n(CCC(=O)NCc2ccccc2OC)c1C	?	nt	nt	-2%	nt
Cc1nc2ccccc2n1CCc1nc2c3ccccc3nc(SCC(=O)NCc3ccco3)n2n1	?	10µM*	137%	-6%	43%
SMILES	Lassa entry inh	Marburg entry inh	AmpC no deterg	AmpC inh detg	AMA1 RON2 block
Cc1cccc(NC(=O)c2ccc3ccccc3n2)c1C	10µM*	?	1%	3%	-6%
CCOc1cc(C2c3c(-c4cc(C)ccc4O)n[nH]c3C(=O)N2CCCOC(C)C)ccc1O (stereo not given)	?	?	nt	-8%	nt
Cc1cc2oc(=O)c3c(c2cc1OC(=O)c1ccco1)CCCC3	-23%	?	-9%	-5%	3%
COc1cccc(/C=N/Nc2nccnc2Cl)c1O	2.1µM*	1.6µM*	-29%	-1%	-32%
Cc1ccc(NS(=O)(=O)c2ccc(-c3cc(C)no3)cc2)c(C)c1	?	nt	nt	-1%	nt
O=C(C#Cc1ccccc1)c1cccc([N+](=O)[O-])c1	?	13µM*	-29%	?	-7%
CC(CSc1nc2ccccc2s1)Cn1c(N2CCCC2)nc2c1c(=O)[nH]c(=O)n2C (stereo not given)	-22%	8.9µM*	28%	-7%	0%
CCCC(=O)Nc1nnc(SCc2cc(=O)c3cc(C)ccc3[nH]2)s1	4%[46.1 µM]	nt	nt	20%	nt
CCn1c(SCC(=O)N/N=C/c2ccc(C)s2)nc2ccccc21	-19%	2.6µM*	-29%	-1%	14%
CCOCCCNC(=O)c1cn(CC)c2ccc(S(=O)(=O)N(C)C3CCCCC3)cc2c1=O	nt	nt	189%	-2%	-10%
Cc1c(C(=O)NCCc2ccccc2)oc2ccc(S(=O)(=O)N3CCC4(CC3)OCCO4)cc12	23µM*	?	117%	-2%	-7%
COc1cc(NCCC(=O)c2cccs2)c(OC)cc1Cl	?	?	-23%	?	14µM*
Nc1c(C(=O)NCC2CCCO2)sc2nc3c(c(-c4ccco4)c12)CC/C3=C\c1ccco1 (stereo not given)	1%	?	0%	-6%	8.9µM*
O=C(CSc1nnnn1-c1ccccc1)Nc1ncc(Cc2ccccc2Cl)s1	14%	20%[46.1 µM]	-16%	5%	8%
Cc1ccc2c(c1)/C(=C/c1ccccc1)C(=O)N2	10µM*	?	-22%	1%	-16%
CCn1nc(C(=O)O)c(=O)c2c1CC1=C(C2)OCO1	nt	5%	nt	nt	nt
C=C(C)COc1ccc(-c2nc(N)ncc2-c2ccc(OC)c(OC)c2)c(O)c1	-2%[46.1 µM]	13µM*	28%	-2%	-13%
O=C(NNC(=O)C12CC3CC(CC(C3)C1)C2)c1ccccn1	7.9µM*	10µM*	-2%	-3%	77%
Cc1[nH]c2ccc(C(=O)O)cc2c1C	0%	?	-10%	-9%	-3%
CCN(CC)CCNC1=NCCn2c1cc1cc(OC)ccc12	8.2µM*	?	-13%	-1%	-11%
Cc1ccccc1Cn1c(CN2CCC(C(=O)NCCN(C)C)CC2)cc2ccccc21	-20%[46.1 µM]	nt	nt	10%	nt
CCOC(=O)NN=C1C[C@@H](O)[C@@H](O)[C@@H]2[C@H]3C(=O)N(C4CCCCC4)C(=O)[C@@H]3CC[C@@H]12	13%[14.3 µM]	-25%[14.2 µM]	nt	nt	nt
CCOC(=O)c1c(S(=O)(=O)NCC(=O)N(C)Cc2ccccc2)c(C)n(C)c1C	31%[46.1 µM]	nt	nt	-2%	nt
Cc1ccc(N=Nc2ccc3ccccc3c2O)cc1	4.5µM*	?	-2%	-8%	2.8µM*
O=C(O)c1ccc(S(=O)(=O)/N=C2\C=C(Nc3ccccc3F)C(=O)c3ccccc32)cc1	?	?	-21%	3%	-10%
Cc1cc(C(C)(C)C)cc(C)c1CC1=NCCN1	?	7.9µM*	-17%	-12%	0%
